Out of some 11,000 compounds screened, about 310 (2.8%) were called active. Rule as the data show it: active = activity change below about -85%; inactive = the rest. The entries come from a sample that favours actives as a whole.

The test system of the assay is intestinal alkaline phosphatase [Mus musculus]. In words: mouse intestinal phosphatase enzyme activation – biochemical, luminescence, single concentration, confirmation (AID 434970). The conditions noted are these: purified mouse IAP, CDP-Star luminescence, 30 min, at 10 µM; activation factor: measured here: IAP activation factor, stronger effect = higher value; activity change, negative = activation: stronger effect = lower value.
Turning to `COc1ccc(NC(=S)Nc2cccc(S(=O)(=O)N3CCCCC3)c2)cc1`, the activation factor came to 1.01 and the activity change, negative = activation was -1.4% (inactive).

With `CCCCOc1ccc(-c2nnc(-c3ccncc3)o2)cc1`, the activation factor was 0.94 and the activity change, negative = activation is 6.05% (inactive).

Take `CC(O)c1cccc(NC(=O)Nc2cccc(NC(=O)Nc3cccc(C(C)O)c3)c2)c1` (centres undefined): the activation factor is 1.89 and the activity change, negative = activation was -88.9% (active).

Consider `COc1ccc(OC)c(S(=O)(=O)N2CCC(C(=O)NC(C)c3ccccc3)CC2)c1` (centres undefined), for which the activation factor is 1.03 and the activity change, negative = activation is -3.4% (inactive).

`O=C(Nc1ccccc1)Nc1cccc(Cl)c1`: the activation factor worked out at 2.11 and the activity change, negative = activation was -111% (active).

As to `Cc1cccc(C)c1NC(=O)CS(=O)CC(=O)NC1CCCc2ccccc21` (centres undefined), the activation factor came to 1.11 and the activity change, negative = activation is -11.2% (inactive).

Regarding `O=C(Nc1cnn(Cc2ccccc2)c1)NC12CC3CC(CC(C3)C1)C2`, the activation factor is 2.05 and the activity change, negative = activation is -105% (active).

`CC(Cc1cccs1)NC(=O)Nc1ccc(Cl)c(Cl)c1` (centres undefined): the activation factor turned out to be 0.945 and the activity change, negative = activation is 5.6% (inactive).

Consider `NS(=O)(=O)c1cc(C(=O)NC2CCSc3ccccc32)ccc1Cl` (centres undefined), for which the activation factor was determined as 0.16 and the activity change, negative = activation is 84% (inactive).

Take `C#CCOCCOCCOCCNc1nc(N2CCN(C(=O)CCCCCCCCCCNC(=O)[C@H]([C@@H](C)CC)n3cc(CCCCCN)nn3)CC2)nc(N2CCN(C(=O)CCCCCCCCCCNC(=O)[C@H](CCCCN)n3cc(CCCC(=O)O)nn3)CC2)n1`: the activation factor is 3.22 and the activity change, negative = activation was -222% (active).

Take `O=C(NCc1ccccn1)NC12CC3CC(CC(C3)C1)C2`: the activation factor turned out to be 1.06 and the activity change, negative = activation was -6.25% (inactive).

Consider `Cc1ccc(NC(=O)C2C(c3ccccc3)C2(Cl)Cl)c(C)c1` (centres undefined), for which the activation factor amounted to 1.59 and the activity change, negative = activation is -59.4% (inactive).

For `O=C(Nc1ccc2ccccc2c1)c1cn(-c2ccccc2)nc1-c1cccs1`, the activation factor stood at 1.61 and the activity change, negative = activation is -60.9% (inactive).

`O=C1CC(N2CCN(c3ccccc3F)CC2)C(=O)N1c1ccc2c(c1)OCCO2` (centres undefined): the activation factor stood at 0.964 and the activity change, negative = activation is 3.6% (inactive).

Take `CCOc1ccc(C2N(c3cc(C)on3)C(=O)C3CCCN32)cc1OC` (centres undefined): the activation factor stood at 1.05 and the activity change, negative = activation is -5.3% (inactive).

`CCOC(=O)c1c(N)sc(C(O)(C(F)(F)F)C(F)(F)F)c1-c1ccccc1`: the activation factor came to 1.07 and the activity change, negative = activation is -6.55% (inactive).

In the case of `COC(=O)c1ccc(NC(=O)Nc2ccc(F)c(Cl)c2)cc1`, the activation factor was 1.86 and the activity change, negative = activation was -86.3% (inactive).

Consider `CCOC(=O)C1(CC)NC(c2ccco2)C2C(=O)N(c3ccc(C)cc3)C(=O)C21` (centres undefined), for which the activation factor stood at 1.05 and the activity change, negative = activation was -4.65% (inactive).

For the molecule `N#CCc1ccc(NC(=O)Nc2cccc3ccccc23)cc1`, the activation factor is 1.89 and the activity change, negative = activation was -89.1% (inactive).

On to `COC(=O)c1ccc(CC(=O)c2c(C)cc(O)cc2O)o1`, for which the activation factor came out at 0.877 and the activity change, negative = activation was 12.3% (inactive).

On to `CCn1ncc(CN2CCC(C(=O)Nc3cccc(-c4cccc(F)c4)c3)CC2)c1C`, for which the activation factor worked out at 2.83 and the activity change, negative = activation was -183% (active).

In the case of `Cc1noc(C)c1COC(=O)C1COc2ccccc2O1` (centres undefined), the activation factor was 1.08 and the activity change, negative = activation is -8.15% (inactive).

Take `CCN(CC)CCNC(=O)Cn1nc(-c2ccccc2)c2ccccc2c1=O`: the activation factor is 0.954 and the activity change, negative = activation was 4.6% (inactive).

Take `N#Cc1c2c(c(NCCCN3CCOCC3)n3c1nc1ccccc13)CCC2`: the activation factor was 0.904 and the activity change, negative = activation was 9.6% (inactive).

On to `S=C(NCc1ccc(Cl)cc1Cl)Nc1ccccc1`, for which the activation factor turned out to be 1.41 and the activity change, negative = activation was -41% (inactive).

For the molecule `S=C(Nc1ccc(Oc2ccccc2)cc1)NC1CCCC1`, the activation factor worked out at 1.5 and the activity change, negative = activation is -49.8% (inactive).

As for `C#CCOCCOCCOCCNc1nc(N2CCN(C(=O)CCCCCCCCCCNC(=O)Cn3cc(CCCCCN)nn3)CC2)nc(N2CCN(C(=O)CCCCCCCCCCNC(=O)[C@@H](CCSC)n3cc(CCO)nn3)CC2)n1`, the activation factor is 3.56 and the activity change, negative = activation is -256% (active).

In the case of `Cc1cc(C)nc(SCC(=O)c2ccc([N+](=O)[O-])cc2)n1`, the activation factor was found to be 0.867 and the activity change, negative = activation was 13.3% (inactive).

In the case of `COc1ccc(CNC(=O)NCc2ccc(OC)c(OC)c2)cc1OC`, the activation factor stood at 1.09 and the activity change, negative = activation is -9% (inactive).

In the case of `Cc1cccc(NC(=O)NC2CCCc3ccccc32)c1` (centres undefined), the activation factor amounted to 3.36 and the activity change, negative = activation was -236% (active).

In the case of `C[C@@H]1CN([C@H](C)CO)C(=O)c2cc(NC(=O)Nc3cccc4ccccc34)ccc2O[C@H]1CN(C)Cc1ccc(C(F)(F)F)cc1`, the activation factor stood at 2.2 and the activity change, negative = activation was -120% (active).

`O=C(NOCc1ccccc1)c1ccccc1`: the activation factor was determined as 0.948 and the activity change, negative = activation was 5.2% (inactive).

For the molecule `CCNC(=O)C1CCN(S(=O)(=O)c2ccc(F)cc2)CC1`, the activation factor amounted to 0.998 and the activity change, negative = activation is 0.15% (inactive).

Consider `CCOC(=O)Cn1cnc([N+](=O)[O-])n1`, for which the activation factor came out at 0.92 and the activity change, negative = activation is 8% (inactive).

As to `O=C(Cn1cc(C(=O)c2ccco2)c2ccccc21)NCc1ccco1`, the activation factor is 0.907 and the activity change, negative = activation is 9.3% (inactive).

For the molecule `COc1ccc(CN2C3CCCC2CC(NC(=O)Nc2ccccc2C)C3)cc1` (centres undefined), the activation factor stood at 2.43 and the activity change, negative = activation is -143% (active).

In the case of `O=C(NCCc1c[nH]c2ccccc12)Nc1cccc2ccccc12`, the activation factor was 1.29 and the activity change, negative = activation is -28.6% (inactive).

Take `CCn1c(SCC(=O)Nc2nccs2)nnc1-c1cc2cccc(OC)c2o1`: the activation factor amounted to 0.881 and the activity change, negative = activation was 11.9% (inactive).

Turning to `Cc1ccc(C2=NN3C(C(=O)c4ccccc4)Oc4ccccc4C3C2)cc1` (centres undefined), the activation factor was 0.916 and the activity change, negative = activation is 8.35% (inactive).

As to `Cc1ccc(C)c(NC(=S)NC2CC3CCCC(C2)N3CC(C)C)c1` (centres undefined), the activation factor was determined as 1.24 and the activity change, negative = activation is -23.9% (inactive).

On to `Cc1cccc(C2=NN(c3ccc(Br)cc3)[C@@H](C(=O)N3CCOC3=O)[C@@H]2C)c1`, for which the activation factor stood at 0.974 and the activity change, negative = activation is 2.65% (inactive).

As for `S=C(NCC1COc2ccccc2O1)Nc1ccc(Br)cc1` (centres undefined), the activation factor came out at 1.68 and the activity change, negative = activation was -68.1% (inactive).
